TLR9-MyD88 block – TLR9-MyD88 interaction inhibition. Q9NR96+Q99836. CHO BLA complementation TLR9-MyD88, CCF4 FRET ratio. actives 0.21% (n = 340,000). inhibition, % at 4.98 µM;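 active = inhibition above the mean over all tested compounds plus 3 SD, cut at about 21% in these data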;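 also: 0% = DMSO only wells and 100% = clavulanate BLA inhibitor control wells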
TMEM16A inh – blocks the mouse calcium-activated chloride channel TMEM16A | Q8BHY3 | HEK293 TMEM16A/YFP iodide influx fluorescence, ionomycin | normalized B-score (activity score, 25-100; higher = stronger inhibition) at 10 µM | actives 1.2% (n = 310,000);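 active = ratio plate-corrected score three or more library SD toward inhibition, starting fluorescence score within five deviations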;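 also: score derived from kinetic fluorescence span divided by baseline fluorescence per well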
NOD2 RIPK2 PPI – blocks binding of human NOD2 to RIPK2; actives 0.38% (n = 360,000); CHO BLA complementation NOD2-RIPK2, CCF4 ratio; inhibition, % at 4.98 µM; in the data active = inhibition above about 21%;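 also: 0% = vehicle only and 100% = reference blocker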
TLR4-MyD88 BLA – TLR4-MyD88 interaction inhibition in cells; actives 0.18% (n = 200,000); inhibition, % at 8.4 µM; HeLa CL3-4 TLR4/MyD88 BLA complementation, FRET ratio; O00206+Q99836; in the data active = inhibition above about 25%;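 also: 0% = vehicle and 100% = reference inhibitor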
TMEM16A act – activates or potentiates the mouse TMEM16A chloride channel; Q8BHY3; HEK293 TMEM16A/YFP-H148Q/I152L, iodide quench fluorescence; stronger effect = lower value; B-score at 10 µM; actives 0.3% (n = 340,000); AID 623877;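 active = fluorescence-ratio B-score plate-corrected deviation score at least 3 library SD below zero, with starting fluorescence score within 5 deviations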;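 also: channel opened by trigger with iodide after compound preincubation; score built on the fluorescence ratio of max minus min over baseline; more negative score means more quench and so TMEM16A activation or potentiation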
m5-HT2A agonist – agonists of mouse serotonin 5-HT2A receptor (HTR2A) | P35363 | CHO-K1 mHTR2A beta-arrestin complementation, luminescence; percent of 30 µM serotonin response | activation, % at 7.6 µM | actives 0.66% (n = 360,000);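 active = activation above a run cutoff, the mean activation of all tested compounds plus 3 SD, cut at about 14% in these data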;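 also: 0% = plate median of compound wells and 100% = 30 µM serotonin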
MOR ag counter – OPRM1 agonism in mouse HTR2A counterscreen; activation, % at 9.3 µM; actives 5.3% (n = 2,300); shares compounds with m5-HT2A agonist; AID 624380; U2OS OPRM1 beta-arrestin PathHunter, luminescence; DMSO 0%, DAMGO 9.3 µM 100%;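 active = mean activation above the mean of DMSO-only wells plus 3 SD, cut at about 0.5% in these data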
Target sequence (P35372 whole entry, looked up): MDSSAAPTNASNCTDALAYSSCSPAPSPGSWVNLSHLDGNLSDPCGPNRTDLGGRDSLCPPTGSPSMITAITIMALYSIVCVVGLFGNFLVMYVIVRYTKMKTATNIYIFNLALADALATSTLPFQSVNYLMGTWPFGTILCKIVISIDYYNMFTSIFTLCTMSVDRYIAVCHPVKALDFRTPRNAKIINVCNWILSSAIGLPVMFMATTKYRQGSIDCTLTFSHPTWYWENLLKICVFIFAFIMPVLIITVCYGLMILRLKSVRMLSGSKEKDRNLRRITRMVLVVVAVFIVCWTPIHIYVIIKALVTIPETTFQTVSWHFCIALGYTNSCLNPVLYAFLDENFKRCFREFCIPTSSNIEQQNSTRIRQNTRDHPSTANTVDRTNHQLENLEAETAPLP
m5-HT2A ag conf – mouse HTR2A agonism confirmed. shares compounds with m5-HT2A agonist. CHO-K1 PathHunter beta-arrestin recruitment, luminescence; DMSO 0%, 30 µM serotonin 100%. activation, % at 7.6 µM. actives 19% (n = 2,300). AID 624381;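 active = mean activation across triplicates above the hit threshold derived in the original primary screen, cut at about 15% in these data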
Numbers without * were called inactive; i = inactive; / = not tested or not shown. Shown are actives, neighbours in structure and some others; about 2.4% of the full set was active somewhere.

SMILES | TLR9-MyD88 block | TMEM16A inh | NOD2 RIPK2 PPI | TLR4-MyD88 BLA | TMEM16A act | m5-HT2A agonist | MOR ag counter | m5-HT2A ag conf
COc1ccc(-c2noc(CCC(=O)NCCc3ccccc3)n2)cc1 | 4 | i | 10 | / | i | 2 | / | /
COc1ccccc1CNCC(O)(c1ccc(Cl)cc1)c1ccc(Cl)cc1 | -9 | i | -6 | 10 | i | 22* | 0 | 8
O=C(O)CCC(=O)Nc1ccc(NC(=O)c2ccc(Cl)cc2Cl)c(Cl)c1 | 0 | i | -5 | -13 | i | 5 | / | /
N#Cc1ccc(Sc2ccccn2)c([N+](=O)[O-])c1 | -1 | i | -2 | / | i | 15* | 0 | -4
Cc1cccc(N2C(=O)CS/C2=N\NC(=O)c2ccc(Br)cc2)c1C | 2 | i | -2 | -8 | i | 15* | -1 | -1
c1ccc(Cc2noc(CN3CCCC(CN4CCOCC4)C3)n2)cc1 (configuration not stated) | 1 | i | 4 | -2 | i | 15* | 0 | 0
C=CC[C@H](CC(=O)N(CCO)Cc1ccccc1)C(=O)N[C@H](C)COC(=O)[C@@H](CC=C)Cc1ccc(F)cc1 | 0 | / | 4 | / | i | -3 | / | /
CCOC(=O)N1CCN(C(c2ccc(Cl)cc2)c2sc3nc(C)nn3c2O)CC1 (configuration not stated) | 5 | i | -6 | / | i | 2 | / | /
COc1ccc(N2CCN(C(CNC(=O)C(=O)NCc3ccncc3)c3ccco3)CC2)cc1 (configuration not stated) | 1 | i | 0 | -1 | i | 12 | / | /
COc1ccccc1-c1cc(C(=O)N2CCN(c3ccccc3)CC2)no1 | -4 | i | 2 | / | i | 0 | / | /
COc1ccc(S(=O)(=O)N/N=C\c2ccc3c(c2)OCO3)c(OC)c1 | -15 | i | 1 | / | i | -5 | / | /
CC(=O)c1ccc(C(=O)Nc2nnc(-c3ccc(Cl)cc3)o2)cc1 | -5 | i | -2 | / | i | 24* | 0 | -2
COc1ccc(NC(=O)C(OC(=O)c2ccc([N+](=O)[O-])o2)c2ccccc2)cc1Cl (configuration not stated) | -8 | i | -3 | 6 | i | 1 | / | /
O=C(O)/C=C\C(=O)Nc1ccc(N2CCN(c3ccc(Cl)c(Cl)c3)CC2)cc1 | 3 | i | -1 | 9 | i | 35* | -1 | -2
COc1ccc(/C=C2\N=C(C)OC2=O)cc1[N+](=O)[O-] | -4 | i | 1 | / | i | 1 | / | /
CCOC(=O)c1c(S(=O)(=O)NCCc2ccccc2)c(C)n(C)c1C | 4 | i | -3 | / | i | 9 | / | /
COc1cc(S(=O)(=O)NCC2OCCc3ccccc32)ccc1-n1cnnn1 (configuration not stated) | 4 | i | 10 | -4 | i | 8 | / | /
Nc1ncnc2c1ncn2[C@@H]1O[C@H](CO)[C@@H](O)[C@H]1O | -1 | i | -15 | -11 | i | 28* | -1 | -2
COCCCNC(=O)N1c2ccccc2Sc2ccccc21 | 1 | i | 5 | / | i | -2 | / | /
O=C(c1ccc(NS(=O)(=O)c2ccccc2)cc1)N1CCCCCC1 | -6 | i | -9 | / | i | 17* | 0 | -2
CCOC(=O)c1c2c(n(Cc3ccccc3)c1C)C(=O)C(=O)c1ccccc1-2 | 2 | / | -2 | / | i | 15* | 1.8* | 9
COC(=O)C1=C(C)N(CCc2ccc(OC)cc2)C(=O)C1 | 7 | i | -8 | -1 | i | 7 | / | /
COc1ccc(NC(=O)CN(C)CC(=O)NCC(=O)Nc2ccc(F)cc2)cc1 | -3 | i | -15 | / | i | 16* | -1 | -3
CC(C)c1cc(NCC2CCCO2)n2c(nc3ccccc32)c1C#N (configuration not stated) | -1 | i | 2 | 6 | i | 17* | 0.8* | 25*
COc1ccc(OC)c(NC(=O)Nc2ccc(O)c3ccccc23)c1 | -7 | i | -5 | / | i | -8 | / | /
SMILES | TLR9-MyD88 block | TMEM16A inh | NOD2 RIPK2 PPI | TLR4-MyD88 BLA | TMEM16A act | m5-HT2A agonist | MOR ag counter | m5-HT2A ag conf
Cc1oc(-c2cccc(Cl)c2)nc1CS(=O)(=O)CC(=O)NCCCN1CCOCC1 | -1 | i | 4 | / | i | 25* | 0 | -4
CCOC(=O)N1CCN(C/C(C)=C/c2ccccc2)CC1 | 2 | i | -4 | -3 | i | 18* | -1 | 57*
CCCn1c(N)c(Sc2ccc(Cl)cc2)c(=O)n(CCC)c1=O | 0 | i | 4 | 23 | i | 23* | -1 | 6
CN1CCN(S(=O)(=O)c2ccc(C(F)(F)F)cc2)C(c2ccccc2)C1 (configuration not stated) | -7 | / | 4 | / | i | 15* | 0 | -1
Cc1ccn2cc(CCNS(=O)(=O)c3ccc4c(c3)CCCC4)nc2c1 | 5 | i | -10 | 1 | i | 25* | -1 | -5
Cc1nc2cc(Cl)c([N+](=O)[O-])cc2s1 | -5 | i | -4 | 20 | i | 19* | -1 | -1
Cc1ccc2c(c1)CCCN2S(=O)(=O)c1cccc(C(=O)Nc2ccccc2C(=O)O)c1 | -7 | 100* | -14 | / | i | 15* | -1 | 13
O=C1CC(c2ccc(F)cc2)CC(O)=C1C=NCCN1CCNCC1 (configuration not stated) | 0 | i | 4 | 3 | i | -1 | / | /
Nc1ncnc2c1ncn2[C@@H]1O[C@H](C(=O)N2CCN(c3ccc(Cl)cn3)CC2)[C@@H](O)[C@H]1O | / | / | -5 | / | / | -2 | / | /
N#C/C(=N\Nc1ccc(Cl)cc1)C(=N)N1CCCCC1 | -6 | i | -8 | -1 | i | 1 | / | /
COc1ccc(NS(=O)(=O)c2ccc(C)c(C(=O)NCC(c3ccco3)N(C)C)c2)cc1 (configuration not stated) | 3 | i | 8 | / | i | 16* | 0 | -3
CCS(=O)(=O)N1CCC(C(=O)NCCCN2CCN(c3ccccc3F)CC2)CC1 | 6 | i | -3 | -5 | i | 16* | -1 | 54*
Cc1nnc(SCC(=O)Nc2cccc(S(N)(=O)=O)c2)n1-c1ccccc1 | 1 | i | -7 | / | i | 6 | / | /
O=C(c1cccc(S(=O)(=O)N2CCOCC2)c1)N(CCO)Cc1ccccc1 | 9 | i | 4 | 10 | i | 1 | / | /
O=C(NNC(=S)NCc1ccc(Cl)cc1)c1cccnc1 | 6 | i | 2 | / | i | -5 | / | /
CS(=O)(=O)c1ccc2nc(NC(=O)c3cc(-c4ccccc4)nn3-c3ccccc3)sc2c1 | -1 | i | -4 | -15 | i | 3 | / | /
O=C(c1ccccc1)c1cccs1 | -9 | i | -1 | -14 | i | 0 | / | /

Assay outcomes: PubChem BioAssay, several laboratories
